In PubChem BioAssay AID1159580 (chemical genetic matrix, 2015):
Among all 5,500 compounds or so, about 2,000 (36%) were called active. Inconclusive results (about 18%) are left out. No stated cut-off is given here; in the data, active means normalized growth mostly below about 0.91 (no sharp cut-off); inconclusive means no clear call, values can overlap the other calls; inactive means mostly above about 0.92. This is one part of the list.

Assay: chemical genetic growth profiling, strain panel (AID 1159580);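 further: tested at 20 µM; growth read once vehicle control cultures reached saturation at 30 °C; 1 = growth at the plate median or of vehicle wells; lower values mean less growth of the strain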
Conditions: S. cerevisiae deletion strains, growth OD
[1] = locus YAL040C, strain CLN3, active compounds read low
[2] = locus YCL061C, strain MRC1 (second series), active compounds read low
[3] = locus YDR363W, strain ESC2, active compounds read low
[4] = locus YER002W, strain NOP16, active compounds read low
[5] = locus YJR075W, strain HOC1, active compounds read low
[6] = locus YNL153C, strain GIM3, active compounds read low
[7] = locus YNL175C, strain NOP13, active compounds read low
[8] = locus YNL197C, strain WHI3, active compounds read low
[9] = locus YNL224C, strain SQS1, active compounds read low
[10] = locus YNL322C, strain KRE1, active compounds read low
[11] = locus YOR083W, strain WHI5 (second series), active compounds read low
[12] = locus YPL055C, strain LGE1, active compounds read low

Measured: normalized growth

N[C@H]1CONC1=O
inactive: locus YAL013W, strain DEP1, active compounds read low 1.01 | [1] 1.08 | [2] 0.995 | [3] 0.995 | [4] 0.988 | [5] 1.02 | [6] 0.955 | [7] 0.986 | [8] 1.02 | [9] 0.994 | [10] 1.01 | [11] 0.993 | [12] 0.992

N=C(N)SCCc1cnc[nH]1
inactive: [1] 0.985 | [2] 0.988 | [3] 1.01 | [4] 1.02 | [5] 0.998 | locus YMR263W, strain SAP30, active compounds read low 0.979 | locus YNL128W, strain TEP1, active compounds read low 0.995 | [6] 0.972 | [7] 0.992 | [8] 0.98 | [9] 0.991 | [10] 0.979 | [11] 0.988 | [12] 1
